Laboratory results as given in PubChem BioAssay (NCI).
Compounds without any hit were thinned out: in the full panel of roughly 83,000, 20% have a hit.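 Growth was measured after 48 h exposure to one concentration of compound in 96-well plates. Values under 10 count as active.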 Unmarked numbers belong to inactive results. Active and inactive are the calls of the source.

How the values were obtained:
Assay in all cases: NCI-60 one-dose screen, 48 h (100 = growth as untreated, 0 = no growth, -100 = all killed)
Settings in all cases: 10 µM
NCI-H23 lung = test system: NCI-H23 lung
NCI-H226 lung = test system: NCI-H226 lung
NCI-H322M lung = test system: NCI-H322M lung
HOP-62 NSCLC = test system: HOP-62 NSCLC
NCI-H460 lung = test system: NCI-H460 lung
NCI-H522 lung = test system: NCI-H522 lung
A549/ATCC NSCLC = test system: A549/ATCC NSCLC
786-0 renal = test system: 786-0 renal
COLO 205 colon = test system: COLO 205 colon
DU-145 prostate = test system: DU-145 prostate

Compound	growth (NCI-H23 lung)	growth (NCI-H226 lung)	growth (NCI-H322M lung)	growth (HOP-62 NSCLC)	growth (NCI-H460 lung)	growth (NCI-H522 lung)	growth (A549/ATCC NSCLC)	growth (786-0 renal)	growth (COLO 205 colon)	growth (DU-145 prostate)
Nc1c(C(=O)Nc2cccc(Br)c2)sc2nc3c(cc12)C(O)CCC3 (stereo not given)	34.9%	68.6%	48.8%	38.1%	11.3%	-4.01% (active)	30.1%	45.1%	-1.49% (active)	-0.178% (active)
COc1ccc(N=C2C(=Nc3ccc(OC)cc3)N(c3ccc(N(C)C)cc3)C(=S)N2c2ccc(OC)cc2)cc1	90.9%	104%	90.3%	64.3%	85%	84.8%	90.4%	12.3%	109%	85.7%
CC(C)(C)c1ccc(N2CSC(=S)N(c3ccc(C(C)(C)C)cc3)C2)cc1	86.5%	93.2%	86.7%	88.2%	91.7%	-14.2% (active)	38%	103%	92.5%	123%
N=C1c2nc3n(c2C(=O)c2nc4n(c21)CCCC4)CCCC3	-70.4% (active)	57.1%	27.7%	52.3%	4.62% (active)	10.5%	-30.6% (active)	89%	-88.6% (active)	-93.9% (active)
Oc1[nH]c2cc(Cl)ccc2c1/C=c1/ccc2c(c1)N=C(c1cc(F)cc(F)c1)N=2	28.3%	55.1%	49.1%	25.3%	6.1% (active)	-3.39% (active)	37.9%	36.7%	-0.0984% (active)	-8.59% (active)
CC(=O)c1cc(Br)ccc1O	105%	101%	127%	118%	105%	87.4%	107%	104%	121%	114%
Cc1cc(N(CCCNc2ccnc3cc(Cl)ccc23)Cc2ccc3c(c2)OCO3)nc(N2CCCCC2)n1	6.38% (active)	38.1%	-5.02% (active)	-45.1% (active)	-30.8% (active)	-43.9% (active)	-32.8% (active)	-91.5% (active)	-78.7% (active)	11.1%
COc1cc(NC(=O)CCSc2nc3ccc(Cl)cc3c(=O)n2Cc2ccccc2)cc(OC)c1OC	93.5%	31.1%	83.1%	57.2%	81.8%	-9.19% (active)	59.3%	93.2%	107%	108%
COc1ccc2c(c1)C(=O)c1c-2c(OCCN2CCCCC2)nc2ccc(OC)cc12	12.6%	23.9%	5.72% (active)	24.4%	-50.7% (active)	25.1%	11.6%	18%	28%	11.3%
Nc1ccc2c(c1)Cc1cc(N)c(Br)cc1-2	92.1%	106%	113%	93.4%	97%	96.7%	100%	120%	107%	121%
COc1ccc2c(c1)sc1nc(-c3ccccc3)c(-c3cccnc3)n12	88.4%	103%	113%	125%	102%	-22.7% (active)	94.1%	96.9%	128%	107%
Cn1c(C(N)=O)cc2c1-c1nc(Nc3ccccc3)ncc1CCC2	52%	38.1%	46.6%	38.8%	37.6%	33.5%	31.1%	49.9%	59.8%	55.5%
COc1ccc2c(c1OC)O/C(=C\c1ncc([N+](=O)[O-])n1C)C2=O	-17.1% (active)	66.6%	84.1%	56%	-20.8% (active)	-54.5% (active)	19.3%	17.9%	-55.6% (active)	-24.7% (active)
Nc1ccc2cc(S(=O)(=O)O)cc(O)c2c1N=Nc1ccc(F)cc1	94.6%	107%	104%	109%	115%	100%	109%	100%	111%	118%
CC(C)=NNc1ncnc2c1ncn2C1OC(CO)C(O)C1O (stereo not given)	31.7%	32%	-1.85% (active)	7.08% (active)	-2.28% (active)	14.8%	14.3%	35%	3.97% (active)	12.8%
CCN(CCCCCCN1CC(=O)N(CCCCCCN(CC)Cc2ccccc2OC)CC1=O)Cc1ccccc1OC	60.4%	107%	96.5%	79.7%	75.1%	76%	85.8%	74.2%	54.6%	76.7%
CCN(CC)CCSCCN(CC)CC	102%	101%	109%	108%	102%	84.1%	103%	102%	106%	109%
O=C(N/N=C/c1ccccc1)C(Oc1ccccc1)c1ccccc1 (stereo not given)	89.1%	97.5%	94.2%	95%	94.5%	65.5%	111%	107%	109%	107%
COc1cc(C(=O)N2CCN(c3ccccc3OC)CC2)c(N)cc1OCCCN1CCN(c2ccccc2OC)CC1	69.8%	84.6%	100%	93.2%	108%	79.4%	92.7%	96%	85.9%	103%
Fc1ccc(-c2nnc(-c3c(-c4ccc(F)cc4)nc4ccccn34)o2)cc1	69%	84.2%	105%	78.5%	70%	25.9%	72.4%	88.2%	79.5%	92.1%
COc1ccc(OC)c(NC(=O)c2sc3nc4c(cc3c2N)C(=O)CCC4)c1	78.5%	88.6%	75.9%	94%	37.4%	60.6%	39%	95.4%	34.1%	113%
COC(=O)c1c(-c2ccccc2)csc1NC(=O)c1c(-c2ccccc2)noc1C	61.4%	49.6%	56.6%	52.1%	-15.3% (active)	36.1%	-18.6% (active)	24.1%	60.6%	39.7%
COc1ccc(N2C(=O)C3c4[nH]c5ccc(OCc6ccccc6)cc5c4C4CCC(C(C)C)CC4C3C2=O)cc1 (stereo not given)	104%	104%	102%	113%	103%	34.6%	99.4%	97.6%	102%	113%
CCC(=O)N1C/C(=C/c2ccc(OC)cc2)C(=O)/C(=C/c2ccc(OC)cc2)C1	63.9%	29.5%	111%	20.5%	61.4%	20.6%	32%	4.83% (active)	27.2%	18.7%
Cc1cc(Nc2ccc(Cl)cc2)nc(NCCCNc2ccnc3cc(Cl)ccc23)n1	51.2%	102%	-0.971% (active)	-22.6% (active)	-44.9% (active)	-78.8% (active)	-55.2% (active)	-98.7% (active)	-91.1% (active)	1.28% (active)
COc1cc(C(=C2O[C@@H]([C@H]3COC(C)(C)O3)[C@H]3OC(C)(C)O[C@@H]23)c2cc(OC)c(OC)c(OC)c2)cc(OC)c1OC	95.2%	94.4%	103%	104%	111%	106%	106%	97.2%	117%	112%
c1ccc2c(-c3nc(N4CCOCC4)c4c5c(sc4n3)CCCCCC5)cccc2c1	107%	93.8%	110%	101%	104%	91.2%	97.7%	103%	114%	119%
